Consider eleven sequences from publication PMC8384837, “Expanding the binding specificity for RNA recognition by a PUF domain”.

Common to all, as to assay: yeast three-hybrid, YBZ-1, SC-Leu-His + 0.5 mM 3-AT, 4 days
Holding throughout (settings): tags: N-Gal4 AD-HA kept; label: inside an RPR1-promoter hybrid RNA with tandem MS2 sites; ssRNA

One test concerns the target PUM1 PUF domain R4-APM (Homo sapiens, UniProt Q14671 828-1176, N971A;H972P;Q975M). The method in brief: (§1)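 Sequencing with Illumina followed PCR amplification of the repeat regions from transformants grown four days on SC-Leu (input) or SC-Leu-His + 0.5 mM 3-AT (selection). The transformants were strain YBZ-1 with a LexA–MS2 coat fusion and a HIS3 reporter, carrying Pumilio-1 PUF domain libraries and matching RNA elements. The interaction score is the log change in variant frequency from input to selection, computed in log2 with a pseudocount of 1 for absent variants.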

A further test deals with PUM1 PUF domain R5-RWS (Homo sapiens, UniProt Q14671 828-1176, C1007R;R1008W;Q1011S). The method in brief:
as §1

For a further test, the target named is PUM1 PUF domain R5-PHG (Homo sapiens, UniProt Q14671 828-1176, C1007P;R1008H;Q1011G). The method in brief:
as §1

The next test concerns the target PUM1 PUF domain R5-RHC (Homo sapiens, UniProt Q14671 828-1176, C1007R;R1008H;Q1011C). An outline of the steps: as §1
In another test the target is PUM1 PUF domain R5-GMI (Homo sapiens, UniProt Q14671 828-1176, C1007G;R1008M;Q1011I). An outline of the steps:
as §1

The next test has as its target PUM1 PUF domain R8-MRR (Homo sapiens, UniProt Q14671 828-1176, N1122M;Y1123R;Q1126R). An outline of the steps:
as §1

A further test addresses PUM1 PUF domain R8-VYP (Homo sapiens, UniProt Q14671 828-1176, N1122V;Q1126P). An outline of the steps:
as §1

Another test deals with PUM1 PUF domain R8-FYR (Homo sapiens, UniProt Q14671 828-1176, N1122F;Q1126R). The method in brief:
as §1

The target in the next test is PUM1 PUF domain R8-KFD (Homo sapiens, UniProt Q14671 828-1176, N1122K;Y1123F;Q1126D). The method in brief:
as §1

For another test, the target named is PUM1 PUF domain R3-ACF (Homo sapiens, UniProt Q14671 828-1176, C935A;R936C;Q939F). An outline of the steps:
as §1

In the next test the target is PUM1 PUF domain R3-PWL (Homo sapiens, UniProt Q14671 828-1176, C935P;R936W;Q939L). An outline of the steps: as §1
The next test addresses PUM1 PUF domain R8-MHR (Homo sapiens, UniProt Q14671 828-1176, N1122M;Y1123H;Q1126R). The method in brief: as §1
Another test has as its target PUM1 PUF domain R3-SRS (Homo sapiens, UniProt Q14671 828-1176, C935S;Q939S). An outline of the steps: as §1
In a further test the target is PUM1 PUF domain R4-WAC (Homo sapiens, UniProt Q14671 828-1176, N971W;H972A;Q975C). The method in brief: as §1
A further test addresses PUM1 PUF domain R2-LWT (Homo sapiens, UniProt Q14671 828-1176, N899L;Y900W;Q903T). The method in brief: as §1
The target of another test is PUM1 PUF domain R1-KVR (Homo sapiens, UniProt Q14671 828-1176, S863K;R864V;Q867R). An outline of the steps: as §1
A further test addresses PUM1 PUF domain R1-RLC (Homo sapiens, UniProt Q14671 828-1176, S863R;R864L;Q867C). The method in brief: as §1
The target of another test is PUM1 PUF domain R1-RHR (Homo sapiens, UniProt Q14671 828-1176, S863R;R864H;Q867R). An outline of the steps: as §1
Another test deals with PUM1 PUF domain R3-VFA (Homo sapiens, UniProt Q14671 828-1176, C935V;R936F;Q939A). An outline of the steps: as §1
Another test has as its target PUM1 PUF domain R3-WYG (Homo sapiens, UniProt Q14671 828-1176, C935W;R936Y;Q939G). The method in brief:
as §1

PUM1 PUF domain R2-LWT, sequence (Q14671 828-1176 N899L/Y900W/Q903T): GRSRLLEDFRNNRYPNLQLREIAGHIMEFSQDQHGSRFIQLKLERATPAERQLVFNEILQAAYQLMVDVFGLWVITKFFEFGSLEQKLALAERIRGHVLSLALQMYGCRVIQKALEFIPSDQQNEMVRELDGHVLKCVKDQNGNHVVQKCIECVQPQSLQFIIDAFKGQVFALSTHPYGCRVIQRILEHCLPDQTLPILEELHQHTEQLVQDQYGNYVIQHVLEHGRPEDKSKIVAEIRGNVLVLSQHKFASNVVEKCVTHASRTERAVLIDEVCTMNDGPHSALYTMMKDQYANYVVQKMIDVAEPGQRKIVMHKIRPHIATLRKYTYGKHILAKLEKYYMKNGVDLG
PUM1 PUF domain R3-SRS, sequence (Q14671 828-1176 C935S/Q939S): as the sequence (Q14671 828-1176 N899L/Y900W/Q903T) above, with L72N, W73Y, T76Q, C108S, Q112S counted along it
PUM1 PUF domain R4-APM, sequence (Q14671 828-1176 N971A/H972P/Q975M): as the sequence (Q14671 828-1176 N899L/Y900W/Q903T) above, with L72N, W73Y, T76Q, N144A, H145P, Q148M counted along it
PUM1 PUF domain R4-WAC, sequence (Q14671 828-1176 N971W/H972A/Q975C): as the sequence (Q14671 828-1176 N899L/Y900W/Q903T) above, with L72N, W73Y, T76Q, N144W, H145A, Q148C counted along it
PUM1 PUF domain R5-PHG, sequence (Q14671 828-1176 C1007P/R1008H/Q1011G): as the sequence (Q14671 828-1176 N899L/Y900W/Q903T) above, with L72N, W73Y, T76Q, C180P, R181H, Q184G counted along it
PUM1 PUF domain R3-PWL, sequence (Q14671 828-1176 C935P/R936W/Q939L): as the sequence (Q14671 828-1176 N899L/Y900W/Q903T) above, with L72N, W73Y, T76Q, C108P, R109W, Q112L counted along it
PUM1 PUF domain R8-FYR, sequence (Q14671 828-1176 N1122F/Q1126R): as the sequence (Q14671 828-1176 N899L/Y900W/Q903T) above, with L72N, W73Y, T76Q, N295F, Q299R counted along it
PUM1 PUF domain R1-RHR, sequence (Q14671 828-1176 S863R/R864H/Q867R): as the sequence (Q14671 828-1176 N899L/Y900W/Q903T) above, with S36R, R37H, Q40R, L72N, W73Y, T76Q counted along it
PUM1 PUF domain R1-KVR, sequence (Q14671 828-1176 S863K/R864V/Q867R): as the sequence (Q14671 828-1176 N899L/Y900W/Q903T) above, with S36K, R37V, Q40R, L72N, W73Y, T76Q counted along it
PUM1 PUF domain R8-VYP, sequence (Q14671 828-1176 N1122V/Q1126P): as the sequence (Q14671 828-1176 N899L/Y900W/Q903T) above, with L72N, W73Y, T76Q, N295V, Q299P counted along it
PUM1 PUF domain R3-VFA, sequence (Q14671 828-1176 C935V/R936F/Q939A): as the sequence (Q14671 828-1176 N899L/Y900W/Q903T) above, with L72N, W73Y, T76Q, C108V, R109F, Q112A counted along it
PUM1 PUF domain R5-RHC, sequence (Q14671 828-1176 C1007R/R1008H/Q1011C): as the sequence (Q14671 828-1176 N899L/Y900W/Q903T) above, with L72N, W73Y, T76Q, C180R, R181H, Q184C counted along it
PUM1 PUF domain R3-WYG, sequence (Q14671 828-1176 C935W/R936Y/Q939G): as the sequence (Q14671 828-1176 N899L/Y900W/Q903T) above, with L72N, W73Y, T76Q, C108W, R109Y, Q112G counted along it
PUM1 PUF domain R1-RLC, sequence (Q14671 828-1176 S863R/R864L/Q867C): as the sequence (Q14671 828-1176 N899L/Y900W/Q903T) above, with S36R, R37L, Q40C, L72N, W73Y, T76Q counted along it
PUM1 PUF domain R8-MRR, sequence (Q14671 828-1176 N1122M/Y1123R/Q1126R): as the sequence (Q14671 828-1176 N899L/Y900W/Q903T) above, with L72N, W73Y, T76Q, N295M, Y296R, Q299R counted along it
PUM1 PUF domain R5-GMI, sequence (Q14671 828-1176 C1007G/R1008M/Q1011I): as the sequence (Q14671 828-1176 N899L/Y900W/Q903T) above, with L72N, W73Y, T76Q, C180G, R181M, Q184I counted along it
PUM1 PUF domain R3-ACF, sequence (Q14671 828-1176 C935A/R936C/Q939F): as the sequence (Q14671 828-1176 N899L/Y900W/Q903T) above, with L72N, W73Y, T76Q, C108A, R109C, Q112F counted along it
PUM1 PUF domain R8-MHR, sequence (Q14671 828-1176 N1122M/Y1123H/Q1126R): as the sequence (Q14671 828-1176 N899L/Y900W/Q903T) above, with L72N, W73Y, T76Q, N295M, Y296H, Q299R counted along it
PUM1 PUF domain R5-RWS, sequence (Q14671 828-1176 C1007R/R1008W/Q1011S): as the sequence (Q14671 828-1176 N899L/Y900W/Q903T) above, with L72N, W73Y, T76Q, C180R, R181W, Q184S counted along it
PUM1 PUF domain R8-KFD, sequence (Q14671 828-1176 N1122K/Y1123F/Q1126D): as the sequence (Q14671 828-1176 N899L/Y900W/Q903T) above, with L72N, W73Y, T76Q, N295K, Y296F, Q299D counted along it

On to “GGCUAGAACUAGUGGAUCCCCCGGCGCCCGGCGGCUCGAGCCCGGGUAAGUGUAUAUAGUCUGCAUGCCGCCGGGCGCCAUGCCUGCAGGUCGACUCUAGAAAACAUG”, for which, in the test with PUM1 PUF domain R4-APM, the binding signal was 2.03 log2 enrichment (interaction score).

Consider “GGCUAGAACUAGUGGAUCCCCCGGCGCCCGGCGGCUCGAGCCCGGGUAAGUGUUAAUAGUCUGCAUGCCGCCGGGCGCCAUGCCUGCAGGUCGACUCUAGAAAACAUG”, for which the binding signal with PUM1 PUF domain R5-RWS was 6.47 log2 enrichment (interaction score); with PUM1 PUF domain R5-PHG it was 4.37 log2 enrichment (interaction score); with PUM1 PUF domain R5-RHC, 5.98 log2 enrichment (interaction score); in the test with PUM1 PUF domain R5-GMI it was 2.18 log2 enrichment (interaction score).

In the case of “GGCUAGAACUAGUGGAUCCCCCGGCGCCCGGCGGCUCGAGCCCGGGUAAGCGUAAAUAGUCUGCAUGCCGCCGGGCGCCAUGCCUGCAGGUCGACUCUAGAAAACAUG”, the binding signal in the test with PUM1 PUF domain R8-MRR was 2.54 log2 enrichment (interaction score); with PUM1 PUF domain R8-VYP it was 3.87 log2 enrichment (interaction score); in the test with PUM1 PUF domain R8-FYR, 5.29 log2 enrichment (interaction score); with PUM1 PUF domain R8-KFD it was 5.69 log2 enrichment (interaction score).

Consider “GGCUAGAACUAGUGGAUCCCCCGGCGCCCGGCGGCUCGAGCCCGGGUAAGUGUAAAUAGUCUGCAUGCCGCCGGGCGCCAUGCCUGCAGGUCGACUCUAGAAAACAUG”, for which the binding signal with PUM1 PUF domain R4-APM was 4.28 log2 enrichment (interaction score); with PUM1 PUF domain R3-ACF, 4.04 log2 enrichment (interaction score); in the test with PUM1 PUF domain R3-PWL, 2.76 log2 enrichment (interaction score); with PUM1 PUF domain R8-MRR, 1.68 log2 enrichment (interaction score); with PUM1 PUF domain R8-VYP, 2.77 log2 enrichment (interaction score); with PUM1 PUF domain R5-PHG, 4.89 log2 enrichment (interaction score). In addition, the binding signal in the test with PUM1 PUF domain R5-RHC was 3.15 log2 enrichment (interaction score); in the test with PUM1 PUF domain R8-FYR, 5.38 log2 enrichment (interaction score); with PUM1 PUF domain R8-MHR, 3.92 log2 enrichment (interaction score); with PUM1 PUF domain R3-SRS, 4.33 log2 enrichment (interaction score); in the test with PUM1 PUF domain R4-WAC, 3.2 log2 enrichment (interaction score); in the test with PUM1 PUF domain R2-LWT, 1.6 log2 enrichment (interaction score).

For the sequence “GGCUAGAACUAGUGGAUCCCCCGGCGCCCGGCGGCUCGAGCCCGGGUAAGUGUAAAUCGUCUGCAUGCCGCCGGGCGCCAUGCCUGCAGGUCGACUCUAGAAAACAUG”, the values for the binding signal in the test with PUM1 PUF domain R1-KVR, with PUM1 PUF domain R1-RLC and with PUM1 PUF domain R1-RHR were 1.81 log2 enrichment (interaction score), 3.21 log2 enrichment (interaction score) and 2.88 log2 enrichment (interaction score), respectively.

For “GGCUAGAACUAGUGGAUCCCCCGGCGCCCGGCGGCUCGAGCCCGGGUAAGUGUAAAUUGUCUGCAUGCCGCCGGGCGCCAUGCCUGCAGGUCGACUCUAGAAAACAUG”, the binding signal is 5.73 log2 enrichment (interaction score) with PUM1 PUF domain R1-KVR, 1.93 log2 enrichment (interaction score) in the test with PUM1 PUF domain R1-RLC and 2.91 log2 enrichment (interaction score) with PUM1 PUF domain R1-RHR.

“GGCUAGAACUAGUGGAUCCCCCGGCGCCCGGCGGCUCGAGCCCGGGUAAGUGUAAAGAGUCUGCAUGCCGCCGGGCGCCAUGCCUGCAGGUCGACUCUAGAAAACAUG”: the binding signal in the test with PUM1 PUF domain R2-LWT is 2.4 log2 enrichment (interaction score).

As to “GGCUAGAACUAGUGGAUCCCCCGGCGCCCGGCGGCUCGAGCCCGGGUAAGUGUAAGUAGUCUGCAUGCCGCCGGGCGCCAUGCCUGCAGGUCGACUCUAGAAAACAUG”, the figures for the binding signal with PUM1 PUF domain R3-VFA, with PUM1 PUF domain R3-SRS and in the test with PUM1 PUF domain R3-WYG were 2.39 log2 enrichment (interaction score), 2.81 log2 enrichment (interaction score) and 3.09 log2 enrichment (interaction score), respectively.

Take “GGCUAGAACUAGUGGAUCCCCCGGCGCCCGGCGGCUCGAGCCCGGGUAAGUGUAAAAAGUCUGCAUGCCGCCGGGCGCCAUGCCUGCAGGUCGACUCUAGAAAACAUG”: the binding signal in the test with PUM1 PUF domain R2-LWT is 5.62 log2 enrichment (interaction score).

“GGCUAGAACUAGUGGAUCCCCCGGCGCCCGGCGGCUCGAGCCCGGGUAAGUGUACAUAGUCUGCAUGCCGCCGGGCGCCAUGCCUGCAGGUCGACUCUAGAAAACAUG”: the binding signal with PUM1 PUF domain R4-APM is 2.11 log2 enrichment (interaction score); in the test with PUM1 PUF domain R4-WAC, 2.99 log2 enrichment (interaction score).

As for “GGCUAGAACUAGUGGAUCCCCCGGCGCCCGGCGGCUCGAGCCCGGGUAAGUGUAAUUAGUCUGCAUGCCGCCGGGCGCCAUGCCUGCAGGUCGACUCUAGAAAACAUG”, the binding signal with PUM1 PUF domain R3-VFA was 2.77 log2 enrichment (interaction score); with PUM1 PUF domain R3-PWL it was 3.68 log2 enrichment (interaction score); in the test with PUM1 PUF domain R3-SRS it was 1.65 log2 enrichment (interaction score); with PUM1 PUF domain R3-WYG, 4.81 log2 enrichment (interaction score).
